# Bioassay records as filed in PubChem.
# Rows were chosen to be rich in hits. Some 4% of all compounds tested hit in one or more screens of this group.
# ROMK primary = modulates human ROMK potassium channel activity | P48048 | Tet-inducible ROMK, thallium flux fluorescence; actives lie on both sides | B-score at 10 µM | hit rate 2% among 130,000 | AID 1918;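 active means signal ratio slope over the read window, or its plate-corrected B-score, at least 3 SD from the plate mean, either direction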;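 further: B-score of the F/F0 ratio slope over 7 to 12 s after thallium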
# Measles CPE = protection of cells from measles virus; Measles virus-infected cells, CPE protection, absorbance; protection (pct of control), % at 4 µM; hit rate 1.5% among 140,000; in the data active means protection mostly above about 24%, no sharp cut-off; inactive means mostly below about 26%
# Cl transport mod = modulates chloride dependent transport by human KCC2; Q9H2X9; KCC2 cells, thallium flux FluoZin-2 fluorescence; B-score of Tl+ flux slope (higher = more flux/activation; lower = inhibition) at 10 µM; hit rate 2.2% among 190,000; AID 1456;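 active means thallium flux slope and its plate-corrected score both differing from the plate sample mean at a set confidence after two filtering rounds, in either direction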;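 further: slope of fluorescence scaled to starting intensity during 10 to 20 s after thallium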
# Target sequence (Q9H2X9 whole entry, looked up): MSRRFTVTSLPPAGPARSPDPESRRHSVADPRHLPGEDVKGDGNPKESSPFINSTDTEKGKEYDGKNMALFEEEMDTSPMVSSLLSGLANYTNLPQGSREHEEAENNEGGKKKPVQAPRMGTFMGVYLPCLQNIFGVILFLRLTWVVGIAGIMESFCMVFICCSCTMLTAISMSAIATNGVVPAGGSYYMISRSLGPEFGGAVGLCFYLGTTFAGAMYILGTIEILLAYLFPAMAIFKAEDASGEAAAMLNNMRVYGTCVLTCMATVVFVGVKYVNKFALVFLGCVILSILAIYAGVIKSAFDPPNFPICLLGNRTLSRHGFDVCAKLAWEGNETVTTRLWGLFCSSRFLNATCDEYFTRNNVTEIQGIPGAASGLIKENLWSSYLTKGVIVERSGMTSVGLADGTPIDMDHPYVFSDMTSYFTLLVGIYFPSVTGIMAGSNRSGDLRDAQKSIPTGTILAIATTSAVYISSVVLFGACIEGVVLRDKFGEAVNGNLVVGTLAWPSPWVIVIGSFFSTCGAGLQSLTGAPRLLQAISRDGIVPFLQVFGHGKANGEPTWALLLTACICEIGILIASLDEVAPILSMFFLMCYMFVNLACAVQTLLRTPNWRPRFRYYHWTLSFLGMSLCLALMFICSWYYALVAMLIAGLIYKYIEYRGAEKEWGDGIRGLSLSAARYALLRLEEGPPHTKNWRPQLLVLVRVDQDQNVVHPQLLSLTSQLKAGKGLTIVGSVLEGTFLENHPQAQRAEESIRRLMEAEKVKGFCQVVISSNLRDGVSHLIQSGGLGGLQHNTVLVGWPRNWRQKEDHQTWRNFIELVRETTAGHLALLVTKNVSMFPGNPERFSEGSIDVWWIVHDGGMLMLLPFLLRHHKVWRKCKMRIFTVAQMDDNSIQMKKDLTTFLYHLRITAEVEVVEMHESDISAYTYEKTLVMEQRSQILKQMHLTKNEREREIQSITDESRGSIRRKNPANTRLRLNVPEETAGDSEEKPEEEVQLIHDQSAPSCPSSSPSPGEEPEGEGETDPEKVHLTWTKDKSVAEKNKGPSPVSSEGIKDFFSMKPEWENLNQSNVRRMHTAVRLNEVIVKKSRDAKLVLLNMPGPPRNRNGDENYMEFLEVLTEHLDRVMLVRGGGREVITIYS
# Arbovirus inh = blocks arbovirus infection; arbovirus infection cell-based antiviral screen; inhibition, % at 10 µM; hit rate 0.37% among 200,000; AID 1251; in the data active means inhibition above about 30%
# HSV augment = increases HSV replication in cells | HSV replication augmentation in cells, fold increase | maximum fold increase | hit rate 0.005% among 220,000 | AID 1956; in the data active means maximum fold increase above about 1.5; tested in PC3 cells
# Active calls of the source: *; i = inactive; ? = inconclusive; · = no result shown.
SMILES,ROMK primary,Measles CPE,Cl transport mod,Arbovirus inh,HSV augment
N=c1c2c(-c3ccccc3)c(-c3ccccc3)n(Cc3ccco3)c2ncn1Cc1ccccc1,-4.84*,9.8,-1.47,-42.8,i
CCNc1cc2oc(=O)c(CN3CCOCC3)c(C)c2cc1C,·,42.9*,1.22,-2.4,i
COc1ccccc1N(Cc1ccccc1)S(=O)(=O)c1cc(C(=O)O)ccc1Cl,0.357,·,-1.22,10.9,i
COc1ccc(C)cc1N1C(=N)/C(=C2/Nc3ccccc3S2)C(c2ccccc2)C1=O (centres undefined),-0.108,3.5,-0.908,-32.5,i
Cn1ccnc1SCC(=O)N1CCN(S(=O)(=O)c2ccccc2)CC1,0.706,·,1.08,6.6,i
COC(=O)[C@@]1(Cc2ccc(F)cc2)[C@H]2c3cc(C(=O)N(C)C)n(CCc4ccccn4)c3C[C@H]2CN1C(=O)c1ccccc1,-0.34,16.1,0.924,-3.5,i
O=C(/C=C/c1ccccc1)NC(NC(=S)Nc1ccc(C(=O)O)cc1)C(Cl)(Cl)Cl (centres undefined),·,45.0*,0.606,-0.8,i
Nc1nnc(SCC(=O)c2ccc3c(c2)NC(=O)CO3)s1,-0.501,·,0.237,-2.8,i
Cc1ccc(-c2n[nH]c(=S)n2/N=C/c2ccc(C)s2)cc1,·,13.8,5.62*,3.1,i
COc1cc2c3nnc(-c4ccccc4)c-3cn(Cc3ccccc3F)c2cc1OC,-6.76*,·,-1.26,-7.0,·
Cc1cc(Cl)ccc1Oc1nccc(N(C)C)c1C#N,·,76.2*,·,2.7,i
Cc1cc(Cl)c(S(=O)(=O)Nc2ccon2)cc1OCC(=O)NC1CCCCC1,·,15.4,·,8.1,i
O=S1(=O)CCC(NC(=S)NCCNC(=S)NC2CCS(=O)(=O)C2)C1 (centres undefined),·,27.6*,0.0609,-7.2,i
Cc1c(C=O)c(C=O)c(C)n1Cc1ccccc1,·,5.0,·,2.5,i
CCn1nnc2c(=O)oc3ccccc3c21,0.0273,·,-4.29,-2.7,i
CCc1ccccc1NC(=S)N(CCN1CCOCC1)Cc1ccccc1F,0.217,·,-1.05,0.7,i
CCCc1cc(=O)[nH]c(SCC(=O)c2cc(C)n(-c3c(C)n(C)n(-c4ccccc4)c3=O)c2C)n1,-0.188,·,-0.702,3.2,i
O=C(Nc1ccccc1)C1=C[C@H](c2ccc3c(c2)OCO3)C[C@H](OCc2ccc(CO)cc2)O1,·,·,0.00431,0.7,·
COC(=O)c1cn(C)c2ccc(S(=O)(=O)N3CCOCC3)cc2c1=O,0.169,·,-0.558,12.6,i
COC(C[C@@H](O)C[C@H](O)[C@@H](C)OCc1ccccc1)OC,·,·,-0.525,·,i
CCC(C(=O)NC(C)CCc1ccccc1)n1nc(C)n2c(cc3occc32)c1=O (centres undefined),·,5.6,-5.51*,-9.6,i
O=S(=O)(Cc1ccc(Cl)cc1)Nc1ccc2c(c1)OCO2,-1.81*,14.9,·,-2.3,i
CN1C(=O)S/C(=C/c2ccccc2OCc2ccc(C(=O)O)cc2)C1=O,-2.7*,·,-4.28*,3.8,i
Cc1nsc(Nc2ccccc2)c1C#N,0.52,·,-0.144,1.7,i
COC(=O)c1c(-c2ccc(C)cc2)csc1NC(=O)C1CC=CCC1C(=O)O (centres undefined),·,47.2*,-1.33,18.9,i
SMILES,ROMK primary,Measles CPE,Cl transport mod,Arbovirus inh,HSV augment
COC(=O)c1ccc(CSc2nnc(-c3c[nH]c4ccccc34)n2C)o1,·,5.4,·,3.2,i
Cc1cccc(-c2noc(CN(C(=O)c3ccc(Br)o3)C(C)C)n2)c1,-0.745,19.1,·,2.6,i
COc1ccc(C(C(=O)NCC2CCCO2)N(C(=O)CNC(=O)c2cccs2)c2ccc(C(C)=O)cc2)cc1OC (centres undefined),-0.455,·,-0.269,2.2,i
CC(=O)Nc1ccc(-c2nnc(SCc3ccccc3C#N)n2C)cc1,-0.524,23.9*,-0.0122,1.8,i
CCCCc1nn2c(N)c(/C=C3\C=Nc4ccccc43)c(=O)nc2s1,0.55,1.2,-0.216,33.2*,·
CNc1nc(=S)[nH]c2ccccc12,·,·,0.901,·,i
N#Cc1c2c(c[nH]c1=O)CCN2Cc1ccccc1,1.04,43.8*,-1.52,7.9,i
O=S(=O)(c1ccc(F)cc1)N1CCCN(c2nccc(C(F)(F)F)n2)CC1,0.232,·,0.465,·,i
COC(=O)c1ccc(CSc2nc3c(cnn3-c3ccc(C)c(C)c3)c(=O)[nH]2)o1,·,29.9*,1.03,10.2,i
CN1CC=C2C(C#N)=C(N)C(C#N)(C#N)[C@H](c3ccoc3)[C@H]2C1,-2.8*,19.9,0.395,2.6,?
CC1CCCN(S(=O)(=O)c2ccc(C(=O)Nc3nnc(-c4ccccc4Cl)o3)cc2)C1 (centres undefined),·,2.1,21.1*,-8.7,i
CCCCN1C(=O)C(O)(CC(=O)c2c(C)n[nH]c2C)c2cc(Br)ccc21 (centres undefined),·,73.0*,·,-2.6,i
C=CCn1c(=S)[nH]c2sc3c(c2c1=O)CCC3,3.24*,25.6,31.1*,-0.9,i
Cc1nnc(SCC(=O)NCc2ccccc2)[nH]c1=O,·,55.1*,0.232,2.7,i
CN(C)c1ccc(/C=N\NC(=S)SCN2C(=O)C3CCC(C)(C2=O)C3(C)C)cc1 (centres undefined),-0.479,18.9,6.39*,-15.6,i
NC(=O)c1cccc(N=Cc2cc(Cl)cc(Cl)c2O)c1,1.3,·,-0.658,4.9,i
CCOC(=O)c1ccc(S(=O)(=O)Nc2cc(C(C)(C)C)no2)cc1,·,39.9*,0.0319,9.0,i
OC(c1ccccc1)C1CN(Cc2ccccc2)CCC1(O)c1ccccc1 (centres undefined),-2,15.7,-0.0389,32.6*,i
Cc1cc(Cl)c(S(=O)(=O)N2CCN(c3ccc(F)cc3)CC2)cc1OCC(N)=O,·,11.8,1.62,0.4,i
CCc1ccc(C(=O)NC(=S)Nc2ccc3c(c2)OCCO3)cc1,·,5.7,1.61,17.0,i
CCN(CC)S(=O)(=O)c1ccc(Br)c(OC)c1,-0.593,11.6,·,0.2,i
O=C(COc1ccc2ccccc2c1CN1CCOCC1)N1CCc2ccccc21,·,12.3,-7.85*,-5.8,i
Fc1cccc2sc(Nc3nnc(-c4ccccc4)o3)nc12,7.04*,4.0,·,-0.6,i
CCCN1C2=NCCCN2c2ccccc21,·,6.8,-0.386,5.6,i
O=C(COc1ccc(F)cc1)Nc1ccc(-n2cnnn2)cc1,·,31.6,·,9.6,i
Cc1csc(-c2cnn(-c3ccccc3)c2NC(=O)c2cccc(C(F)(F)F)c2)n1,-0.105,21.6*,0.747,-2.0,i
CCN1CCc2c(sc3c2c(NCc2ccco2)nc2nnnn23)C1,-2.56,35.4*,-0.48,32.5*,i
CC(=O)Nc1ccc(S(=O)(=O)NCCc2ccccn2)cc1,0.129,·,1.15,15.5,i
Cc1cc(/C=C2\SC(=S)NC2=O)c(C)n1-c1ccc(O)cc1,-4.4*,·,-5.5*,·,i
